# Among all 220,000 compounds or so, about 5,700 (2.6%) were called active. About 18% were inconclusive and are not listed. Calls follow the shape of the dose curve; as a rule, active = well fitted inhibition curve with a large enough effect; inconclusive = small, poorly fitted or top-dose-only effect; inactive = no such curve, though single readings can be large or run the other way. The list comes from a sample in which actives are over-represented; it also holds similar structures and randomly drawn compounds. Where a call stands in place of a potency, no number is given.
# Target: Lysine-specific demethylase 5B (Homo sapiens) (UniProt Q9UGL1)
# Assay: Primary screen for KDM5B Histone Demethylases FDH-coupled qHTS; also: nearly all actives have a fitted effect of over 70% in size
# Conditions: FDH-coupled NADH fluorescence (FDH is formaldehyde dehydrogenase); series mostly up to 57.7 µM
# Method in brief: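 qHTS format, multiple compound concentrations. Buffer 50 mM HEPES pH 7.5/0.01% Tween-20; 200 nM KDM5BΔAP final; 10 min compound preincubation; substrate-mix levels 12.5 µM peptide, 25 µM α-KG, 0.25 mM NAD⁺; 30 min RT; ΔRFU.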
# Potency is read from the fitted curve at half-maximal effect.
# Lysine-specific demethylase 5B (Homo sapiens), sequence (Q9UGL1 whole entry, looked up): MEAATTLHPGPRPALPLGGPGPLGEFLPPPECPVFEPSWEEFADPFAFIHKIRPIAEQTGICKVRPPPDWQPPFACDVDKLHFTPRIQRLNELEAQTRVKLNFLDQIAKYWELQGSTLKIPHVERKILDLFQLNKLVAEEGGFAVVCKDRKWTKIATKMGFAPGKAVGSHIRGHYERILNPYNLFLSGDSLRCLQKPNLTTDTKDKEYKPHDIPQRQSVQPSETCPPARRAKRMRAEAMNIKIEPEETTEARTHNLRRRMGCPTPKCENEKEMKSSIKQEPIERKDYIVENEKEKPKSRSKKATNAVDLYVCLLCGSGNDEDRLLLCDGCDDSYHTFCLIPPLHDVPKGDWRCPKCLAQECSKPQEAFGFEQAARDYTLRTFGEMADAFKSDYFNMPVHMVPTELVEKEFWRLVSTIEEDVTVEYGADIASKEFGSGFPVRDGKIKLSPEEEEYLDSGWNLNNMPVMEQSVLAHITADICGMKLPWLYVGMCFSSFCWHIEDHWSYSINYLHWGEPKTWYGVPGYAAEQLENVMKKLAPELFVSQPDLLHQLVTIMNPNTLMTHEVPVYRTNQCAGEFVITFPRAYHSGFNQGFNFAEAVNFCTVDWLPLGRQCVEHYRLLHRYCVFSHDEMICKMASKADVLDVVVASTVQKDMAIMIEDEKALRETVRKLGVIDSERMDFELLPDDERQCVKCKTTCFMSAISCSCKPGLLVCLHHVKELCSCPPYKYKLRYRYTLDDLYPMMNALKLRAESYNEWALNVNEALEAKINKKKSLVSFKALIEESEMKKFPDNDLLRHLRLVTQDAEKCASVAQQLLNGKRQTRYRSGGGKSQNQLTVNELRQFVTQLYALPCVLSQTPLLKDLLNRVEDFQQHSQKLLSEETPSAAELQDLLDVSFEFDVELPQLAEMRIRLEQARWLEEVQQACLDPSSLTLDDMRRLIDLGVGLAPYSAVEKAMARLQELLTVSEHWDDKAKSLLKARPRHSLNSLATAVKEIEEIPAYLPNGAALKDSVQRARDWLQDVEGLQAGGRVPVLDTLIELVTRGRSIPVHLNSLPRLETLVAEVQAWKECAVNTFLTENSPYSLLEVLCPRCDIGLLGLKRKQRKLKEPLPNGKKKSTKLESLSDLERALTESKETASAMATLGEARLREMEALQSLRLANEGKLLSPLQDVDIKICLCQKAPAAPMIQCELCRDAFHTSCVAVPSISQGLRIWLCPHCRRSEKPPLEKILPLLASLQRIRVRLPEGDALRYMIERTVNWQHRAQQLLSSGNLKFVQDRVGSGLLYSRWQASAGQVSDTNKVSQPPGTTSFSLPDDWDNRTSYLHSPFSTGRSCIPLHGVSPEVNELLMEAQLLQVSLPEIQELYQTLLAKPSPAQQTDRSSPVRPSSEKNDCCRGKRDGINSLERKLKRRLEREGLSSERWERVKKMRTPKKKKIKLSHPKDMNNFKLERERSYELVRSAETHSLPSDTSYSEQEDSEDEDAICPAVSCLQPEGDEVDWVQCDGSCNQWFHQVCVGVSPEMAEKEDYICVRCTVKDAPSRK
SMILES,Potency,"activity change, negative = inhibition"
Cc1nc2ncccn2c1C(=O)N[C@@H]1CCOC[C@H]1Oc1ccccn1,31.6 µM (active),
Cc1cc2oc(=O)cc(CN3CCN(CCc4ccncc4)CC3)c2cc1C,inactive,
O=C(Nc1ccsc1)N[C@H]1C[C@H]2C(=O)NC[C@@H](CCC(=O)N3CCC(O)CC3)N2C1,inactive,
O=S(=O)(c1cccs1)N1CCn2cccc2C1c1ccccc1F (stereo not given),inactive,
CN(C(=O)Cn1nc(Cc2cccnc2)c2ccccc2c1=O)c1ccccc1Cl,inactive,
CC(=O)c1ccc(NC(=O)COc2ccccc2-c2nc(-c3ccccc3)no2)cc1,inactive,
Oc1ccc(-c2nc3ccc(Cl)cn3c2Nc2ccc3c(c2)OCO3)cc1,inactive,
O=C(c1ccc2nccn2c1)N1CCOCC1,100 µM (active),
CCOc1ccc(CC(=O)N2CCCC3(C2)Nc2cccnc2NC3=NC2CCCC2)cc1 (stereo not given),28.2 µM (active),
O=c1cc(N2CCOCC2)oc2c(NCc3ccncc3)nccc12,35.5 µM (active),
CC(C)C(=O)N1CC(=O)Nc2ccc(F)cc2C1c1ccc(F)cc1 (stereo not given),inactive,
O=C(NNC(=O)C1CCC1)c1ccccc1,inactive,
COc1ccccc1C1=NS(=O)(=O)N(C)C(C(=O)N2CCN(Cc3ccccc3)CC2)=C1,inactive,
Cc1ccccc1C(=O)NCc1nc(-c2ccc(Cl)cc2)no1,inactive,
O=C(O)Cc1ccc(NC(=O)Nc2cccc3ccccc23)cc1,inactive,
CC(=O)Nc1ccc(SC2CCCCCC2=O)cc1 (stereo not given),inactive,
Cc1ccccc1NC(=O)C1CC(=O)Nc2nc(SCc3ccccc3)nn21 (stereo not given),inactive,
COCCN(C)C[C@H]1C[C@H](CO)CN(C(=O)c2ccc(C(C)C)[nH]c2=O)C1,inactive,
O=C(c1n[nH]c(=O)c2ccccc12)N1CCCCCC1c1nnc(-c2ccccc2)o1 (stereo not given),inactive,
O=C(Cc1ccc(Cl)cc1)N1CCc2c(nc3cc[nH]n3c2=O)C1,31.6 µM (active),
O=S(=O)(c1ccccc1Cl)N1CCN(C/C=C/c2ccccc2)CC1,inactive,
COc1ccccc1-c1cc(C(=O)NCc2cnn(C)c2)c2c(c1)N(C)CCO2,28.2 µM (active),
Cc1cc(=O)oc2cc(OCC(=O)NCc3cccs3)c(Cl)cc12,inactive,
CN(C)CCNC(=O)C[C@@H]1c2nc(NC(=O)c3ccc(C(C)(C)C)cc3)sc2C[C@@H]2[C@](C)(CO)[C@H](O)CC[C@]21C,inactive,
Cc1nn(C)cc1CNC(=O)c1cc2nc(-c3ccc(Cl)s3)cc(C(F)(F)F)n2n1,inactive,

SMILES,Potency,"activity change, negative = inhibition"
O=C(CCc1cccs1)N(CC1CCOC1)C1CC1 (stereo not given),inactive,
CC1(C(=O)NCC2CCCO2)CCCc2cnc(Nc3ccccc3)nc21 (stereo not given),inactive,
NC(=O)Cn1ccc2cc(OCC3CCN(C(=O)C4CCCC4)CC3)cnc21,35.5 µM (active),
N#CCCN1CCN(C(=O)c2cn3ccnc(-c4ccc(F)cc4)c3n2)CC1,inactive,
O=C(NCc1cccnc1)c1ccc2c(c1)n(Cc1ccc(F)cc1)c(=O)c1ccnn12,25.1 µM (active),
CNC(=O)C(C)(C)N1CCC[C@H]1C(=O)N(C)Cc1ccccc1,inactive,
COc1nc2nc(CC3CC3)n(C)c2cc1-c1ccc(CO)cc1,35.5 µM (active),
COC(=O)c1ccc(OCc2cccc(C#N)c2)c(OC)c1,inactive,
CC(C)NC(=O)C1CCc2nnc(CNC(=O)c3ccc(Cl)cc3Cl)n21 (stereo not given),inactive,
CCCNC(=O)N1CC(Oc2ccc(-c3nc(C)no3)cc2)C1,inactive,
COc1cccc2c1CCN=C2C[C@H]1CN(C(=O)C(C)(C)C)CC[C@H]1CC(=O)O,35.5 µM (active),
O=C(CSc1nnc2ccc(-c3ccncc3)nn12)N1CCCCC1,inactive,
CC(C)(C)C(=O)COC(=O)c1cc(-c2ccccc2)c(N2CCOCC2)s1,inactive,
Cc1[nH]c2ccccc2c1C(=O)COc1ccc(C(N)=O)cc1,inactive,
O=C1Cc2cc(-c3csc(Nc4ccc(F)cc4)n3)ccc2N1,inactive,
O=C(CC(NC(=O)c1ccccc1)c1ccccc1)NCc1cccs1 (stereo not given),inactive,
Cc1sc(NCCC(C)C)nc1-c1ccc(NS(C)(=O)=O)cc1,inactive,
N#CCCNC(=O)CSc1nc(C2CC2)nc2ccccc12,inactive,
CC(C)c1ncc(Cl)c(C(=O)O)n1,inactive,
Cc1ccc(C(=O)N2CCC3(CC2)NC(=O)N(Cc2ccc(F)cc2)C3=O)cc1,inactive,
CC1(C)C/C(=N/Nc2ccc([N+](=O)[O-])cc2[N+](=O)[O-])C(C)(C)O1,inactive,
O=C(NCc1ccccn1)c1ccc2nccn2c1,31.6 µM (active),
O=C(COc1ccccc1)Nc1ccc2c(=O)c3ccccc3oc2c1,inactive,
COc1ccc2c(C)c(CC(=O)NCc3ccco3)c(=O)oc2c1,inactive,
COc1ccc2[nH]c3c(c2c1)CCNC31CCN(C(=O)c2ccccc2)CC1,inactive,

SMILES,Potency,"activity change, negative = inhibition"
CCCCCOC(=O)COc1ccc2c(=O)c(Oc3cccc(C)c3)c(C(F)(F)F)oc2c1,inactive,
CCCN1C(=O)NC(CC(=O)N2CCC(O)(c3ccc(C)cn3)CC2)C1=O (stereo not given),inactive,
COc1ccccc1C(=O)N1CCCN(c2nnc3ccccn23)CC1,31.6 µM (active),
COc1ccc(CN2CC(Oc3ccc(OC)cc3)C2)cc1,inactive,
CCOc1ccc(CC(=O)N[C@@H]2CN(c3ncccn3)C[C@H]2CN(C)C)cc1,25.1 µM (active),
N#Cc1cccc(NC(=O)CSc2ccccc2C(=O)Nc2ccc3c(c2)OCCCO3)c1,inactive,
CCc1nn(C(C)C(=O)NCc2ccccc2Cl)c(=O)c2cc3occc3n12 (stereo not given),inactive,
CCOC(=O)N1CCN(Cc2cc(=O)oc3c(C)c(C)cc(C)c23)CC1,inactive,
CCOc1ccc(-c2nc(S(=O)(=O)c3ccc(F)cc3)c(NC)o2)cc1,inactive,
Cc1nc(CCNS(=O)(=O)c2cccnc2)no1,inactive,
O=C(NCCc1c[nH]c2ccc(Cl)cc12)c1ccccc1,inactive,
O=c1cc(-c2cccnc2)oc2c(-c3cccc(CO)c3)nccc12,35.5 µM (active),
COc1ccc(-n2nc(-c3ccccc3)n(CC(=O)N(C)CC(C)C)c2=O)cc1,31.6 µM (active),
COc1cccc(CN2CCN(C(=O)c3cnc4ccccn4c3=O)CC2=O)c1,28.2 µM (active),
Cc1ccccc1NC(=O)C(C)Sc1ccc(C(F)(F)F)cn1 (stereo not given),inactive,
Cc1noc(-c2ccc(OC3CN(C(=O)c4ccco4)C3)cc2)n1,inactive,
Cc1ccc(-c2noc(-c3cccc(Cl)c3)n2)cc1,inactive,
CSc1ccc(CCNc2nc(-c3ccccc3F)no2)cc1,inactive,
CCCS(=O)(=O)N1CCC(Cc2nc(-c3cccnc3)n[nH]2)C1 (stereo not given),inactive,
COc1ccc(-c2nccc3c(=O)cc(N(C)c4ccccc4)oc23)cn1,,-25.8% [at 86.2 µM] (inactive)
COc1ccc(Nc2cnc3ccc(-c4ccc(OC)nc4)nn23)cc1,inactive,
Cc1cccc(N2CCN(C(=O)c3cnc(N4CCCC4)nc3C)CC2)c1C,inactive,
NC(=O)c1cccc(-c2ncc3c(n2)OCCN(c2cccc(C(F)(F)F)c2)C3=O)c1,inactive,
COc1ccc2cc(C(=O)NCC3CCCO3)[nH]c2c1 (stereo not given),inactive,
Cn1c(Oc2cccc(Cl)c2)nc2c1c(=O)n(Cc1ccc(F)cc1)c(=O)n2C,inactive,

SMILES,Potency,"activity change, negative = inhibition"
CCc1noc(-c2cccn3c(CNC(=O)c4ccncc4)nnc23)n1,28.2 µM (active),
O=C(NC12CC3CC(CC(C3)C1)C2)c1cccc2ncccc12,inactive,
COc1ccccc1CNC(=O)c1nn(C)c(=O)c2ccccc12,inactive,
Cc1nn(-c2nc3c(c(=O)n(CCN4CCCCC4)c(=O)n3C)n2C)c(C)c1C,inactive,
O=C(CN1CCCCCC1)Nc1ccc(Cl)cc1F,inactive,
COc1ccccc1-c1cc(-c2cn[nH]c2)c2cncn2c1,inactive,
COC(=O)CNC(=O)c1nc(-c2ccc([S+](C)(=O)[O-])cc2)c2ccccn12,inactive,
O=C1NC[C@@H](CCC(=O)N2CCN(c3ccccn3)CC2)N2C[C@@H](NCc3ccccc3)C[C@@H]12,31.6 µM (active),
COc1ccc(-c2c(NC(=O)C(C)C)oc3c(C)cccc3c2=O)cc1,inactive,
COc1ccc(OC)c(CC(C(=O)Nc2ccc(F)cc2)c2nn[nH]n2)c1 (stereo not given),inactive,
O=C(/C=C/c1ccc(F)cc1)NNC(=O)c1ccc(NC(=O)C2CCCCC2)cc1,inactive,
CN1CCC(N2CC[C@H](c3nc4ccccc4s3)C2)CC1,28.2 µM (active),
CC1CCC2CCCCC2N1C(=O)c1cc([N+](=O)[O-])cc([N+](=O)[O-])c1 (stereo not given),inactive,
O=C(NCc1ccccc1)C1CCN(c2nc3ccccc3o2)CC1,inactive,
CNC(=O)c1cccc(CNC(=O)C=C(C)C)c1,inactive,
O=C(c1ccc2cc[nH]c2c1)N1CCN(Cc2cnc[nH]2)CC(O)C1 (stereo not given),25.1 µM (active),
Cc1cccc(N2C(=O)c3ccc(C(=O)Nc4cccc(C(=O)O)c4)cc3C2=O)c1,inactive,
CCCNc1c(NC(=O)Nc2ccccc2)c(=O)oc2ccccc12,inactive,
CC(C)C(NC(=O)Cc1ccc(N2CCCC2=O)cc1)c1nc2ccccc2[nH]1 (stereo not given),inactive,
O=C(c1cccnc1)N1CCC(Cc2nc(C3CCOCC3)no2)CC1,inactive,
COc1ccc(-c2c(C)oc3cc(OC(=O)c4ccc5c(c4)OCO5)ccc3c2=O)cc1,inactive,
Cc1ccc2c(C)cc(SCC(=O)NC3CC3)nc2c1,inactive,
Cc1cn2nc(C(=O)Nc3cccc(F)c3)cc2c(N(C)Cc2ccccc2)n1,inactive,
CC1C(=O)Nc2ccccc2N1C(=O)c1ccc(F)cc1F (stereo not given),inactive,
O=C(c1cccc(Cl)c1)N1CCc2nc(C3CC3)nc(-c3ccc(Cl)cc3)c2C1,inactive,
